Values joined by “and” are separate entries in the source; they are usually repeats but may differ in a detail not shown here. Equal values may be shown once. The campaign covered roughly 5,500 compounds. About 2,000 (36%) were called active. Not shown: some 18% with an inconclusive outcome. No stated cut-off is given here; in the data, active means normalized growth mostly below about 0.91 (no sharp cut-off); inconclusive means no clear call, values can overlap the other calls; inactive means mostly above about 0.92. This is one part of the list.
Assay: chemical genetic growth profiling, strain panel (AID 1159580);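 further: tested at 20 µM; growth read once vehicle control cultures reached saturation at 30 °C; 1 = growth at the plate median or of vehicle wells; lower values mean less growth of the strain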
Settings: growth OD

Measured: normalized growth

NC(=O)c1cccc(N)c1
inactive: S. cerevisiae deletion strains, locus YJR043C, strain POL32, hits give low values 1.01 | S. cerevisiae deletion strains, locus YJR075W, strain HOC1, hits give low values 1.01 | S. cerevisiae deletion strains, locus YKL009W, strain mrt4, hits give low values 0.996 | S. cerevisiae deletion strains, locus YKL068W, hits give low values 0.993 | S. cerevisiae deletion strains, locus YKL085W, strain MDH1 (second series), hits give low values 1 | S. cerevisiae deletion strains, locus YKL085W, strain MDH1, hits give low values 1 | S. cerevisiae deletion strains, locus YKL160W, strain elf1, hits give low values 0.984 | S. cerevisiae deletion strains, locus YKL190W, strain CNB1, hits give low values 1.02 | S. cerevisiae deletion strains, locus YKR001C, strain vps1, hits give low values 0.996 | S. cerevisiae deletion strains, locus YKR026C, strain gcn3, hits give low values 0.977 | S. cerevisiae deletion strains, locus YKR091W, strain srl3, hits give low values 0.977 | S. cerevisiae deletion strains, locus YLL001W, strain dnm1, hits give low values 0.93 | S. cerevisiae deletion strains, locus YLL026W, hits give low values 0.984 | S. cerevisiae deletion strains, locus YLL041C, strain sdh2, hits give low values 0.97 | S. cerevisiae deletion strains, locus YLR027C, strain aat2, hits give low values 0.997 | S. cerevisiae deletion strains, locus YLR039C, strain RIC1, hits give low values 1 | S. cerevisiae deletion strains, locus YLR058C, strain SHM2, hits give low values 1.01 | S. cerevisiae deletion strains, locus YLR102C, strain apc9, hits give low values 0.998 | S. cerevisiae deletion strains, locus YLR221C, strain rsa3, hits give low values 0.962 | S. cerevisiae deletion strains, locus YLR258W, strain gsy2, hits give low values 0.972 | S. cerevisiae deletion strains, locus YLR262C, strain YPT6 (second series), hits give low values 0.966 | S. cerevisiae deletion strains, locus YLR262C, strain YPT6, hits give low values 1.01 | S. cerevisiae deletion strains, locus YLR268W, strain sec22, hits give low values 0.996 | S. cerevisiae deletion strains, locus YLR320W, strain mms22, hits give low values 0.988 | S. cerevisiae deletion strains, locus YLR330W, strain CHS5, hits give low values 1.01 | S. cerevisiae deletion strains, locus YLR342W, strain FKS1 (second series), hits give low values 1.01 | S. cerevisiae deletion strains, locus YLR342W, strain FKS1, hits give low values 0.942 | S. cerevisiae deletion strains, locus YLR357W, strain rsc2, hits give low values 0.976 | S. cerevisiae deletion strains, locus YLR370C, strain arc18, hits give low values 0.941 | S. cerevisiae deletion strains, locus YLR371W, strain rom2, hits give low values 1 | S. cerevisiae deletion strains, locus YLR384C, strain iki3, hits give low values 0.992 | S. cerevisiae deletion strains, locus YLR418C, strain cdc73, hits give low values 1.01 | S. cerevisiae deletion strains, locus YML016C, strain PPZ1, hits give low values 1 | S. cerevisiae deletion strains, locus YML032C, strain rad52, hits give low values 0.993 | S. cerevisiae deletion strains, locus YML120C, strain ndi1, hits give low values 0.994 | S. cerevisiae deletion strains, locus YML124C, strain tub3, hits give low values 0.995 | S. cerevisiae deletion strains, locus YMR058W, strain fet3, hits give low values 0.965 | S. cerevisiae deletion strains, locus YMR078C, strain ctf18, hits give low values 0.999 | S. cerevisiae deletion strains, locus YMR125W, strain sto1, hits give low values 0.976 | S. cerevisiae deletion strains, locus YMR129W, hits give low values 1.01 | S. cerevisiae deletion strains, locus YMR205C, strain PFK2, hits give low values 0.991 | S. cerevisiae deletion strains, locus YMR223W, strain ubp8, hits give low values 0.993 | S. cerevisiae deletion strains, locus YMR231W, strain pep5, hits give low values 0.984 | S. cerevisiae deletion strains, locus YMR263W, strain SAP30, hits give low values 1.02 | S. cerevisiae deletion strains, locus YMR307W, strain GAS1, hits give low values 1.02 | S. cerevisiae deletion strains, locus YNL067W, strain RPL9B, hits give low values 1.01 | S. cerevisiae deletion strains, locus YNL071W, strain lat1, hits give low values 0.961 | S. cerevisiae deletion strains, locus YNL128W, strain TEP1, hits give low values 1.01 | S. cerevisiae deletion strains, locus YNL153C, strain GIM3, hits give low values 1.01 | S. cerevisiae deletion strains, locus YNL175C, strain NOP13, hits give low values 1.02 | S. cerevisiae deletion strains, locus YNL197C, strain WHI3, hits give low values 1.01 | S. cerevisiae deletion strains, locus YNL209W, strain ssb2, hits give low values 0.985 | S. cerevisiae deletion strains, locus YNL224C, strain SQS1, hits give low values 1.02 | S. cerevisiae deletion strains, locus YNL233W, strain BNI4, hits give low values 0.999 | S. cerevisiae deletion strains, locus YNL248C, strain rpa49, hits give low values 0.974 | S. cerevisiae deletion strains, locus YNL250W, strain rad50, hits give low values 0.988 | S. cerevisiae deletion strains, locus YNL271C, strain bni1, hits give low values 0.989 | S. cerevisiae deletion strains, locus YNL298W, strain CLA4, hits give low values 1.01 | S. cerevisiae deletion strains, locus YNL307C, strain MCK1, hits give low values 0.996 | S. cerevisiae deletion strains, locus YNL322C, strain KRE1 (second series), hits give low values 0.968 | S. cerevisiae deletion strains, locus YNL322C, strain KRE1, hits give low values 1.01 | S. cerevisiae deletion strains, locus YNR049C, strain mso1, hits give low values 0.965 | S. cerevisiae deletion strains, locus YNR052C, strain pop2, hits give low values 1 | S. cerevisiae deletion strains, locus YOL006C, strain TOP1, hits give low values 1.06 | S. cerevisiae deletion strains, locus YOL012C, strain htz1 1 | S. cerevisiae deletion strains, locus YOL147C, strain pex11, hits give low values 1 | S. cerevisiae deletion strains, locus YOR001W, strain rrp6, hits give low values 0.97 | S. cerevisiae deletion strains, locus YOR061W, strain CKA2, hits give low values 1 | S. cerevisiae deletion strains, locus YOR069W, strain VPS5, hits give low values 1.01 | S. cerevisiae deletion strains, locus YOR070C, strain gyp1, hits give low values 1.02 | S. cerevisiae deletion strains, locus YOR080W, strain dia2, hits give low values 0.981 | S. cerevisiae deletion strains, locus YOR083W, strain WHI5 (second series), hits give low values 1.02 | S. cerevisiae deletion strains, locus YOR083W, strain WHI5, hits give low values 0.994 | S. cerevisiae deletion strains, locus YOR106W, strain vam3, hits give low values 0.972 | S. cerevisiae deletion strains, locus YOR136W, strain idh2, hits give low values 0.993 | S. cerevisiae deletion strains, locus YOR144C, strain elg1, hits give low values 0.992 | S. cerevisiae deletion strains, locus YOR184W, strain ser1, hits give low values 1 | S. cerevisiae deletion strains, locus YOR265W, strain rbl2, hits give low values 0.968 | S. cerevisiae deletion strains, locus YOR270C, strain vph1, hits give low values 0.995 | S. cerevisiae deletion strains, locus YOR290C, strain snf2, hits give low values 0.974 | S. cerevisiae deletion strains, locus YOR316C, strain cot1, hits give low values 1 | S. cerevisiae deletion strains, locus YPL051W, strain arl3, hits give low values 1 | S. cerevisiae deletion strains, locus YPL055C, strain LGE1, hits give low values 1.06 | S. cerevisiae deletion strains, locus YPL078C, strain atp4, hits give low values 0.963 | S. cerevisiae deletion strains, locus YPL106C, strain sse1, hits give low values 0.964 | S. cerevisiae deletion strains, locus YPL240C, strain hsp82, hits give low values 0.984 | S. cerevisiae deletion strains, locus YPL241C, strain CIN2, hits give low values 1.01 and 1 | S. cerevisiae deletion strains, locus YPR119W, strain clb2, hits give low values 0.988 | S. cerevisiae deletion strains, locus YPR141C, strain kar3, hits give low values 0.996 | S. cerevisiae deletion strains, locus YPR163C, strain tif3, hits give low values 1 | S. cerevisiae deletion strains, locus YPR167C, strain met16, hits give low values 0.996 | S. cerevisiae deletion strains, strain wtn01, hits give low values 0.983 | S. cerevisiae strains, strain wild type, hits give low values 1

Source: PubChem BioAssay AID1159580 (chemical genetic matrix, 2015)
